Values without a mark were called inactive. Active and inactive are the calls of the source.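 How the source made its calls: active means blocks over 70% of labeled estradiol binding at 10 µM, or over a set limit at 100 nM; inactive means the rest.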

The target of the assay is Estrogen receptor beta (Homo sapiens) (UniProt Q92731). Nature of the assay: ERbeta ligand binders by competition, primary screen, cell-based, Cos7 ERbeta-GFP, flow cytometry (AID 1210).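 Further: 0% = DMSO vehicle wells and 100% = complete loss of labeled estradiol signal.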 Particulars: fluorescent estrogen binding, at 10 µM, active compounds read high. On the technique in general: Flow cytometry measures light scatter and fluorescence of single cells or particles in a stream.
Estrogen receptor beta (Homo sapiens), sequence (Q92731 whole entry, looked up): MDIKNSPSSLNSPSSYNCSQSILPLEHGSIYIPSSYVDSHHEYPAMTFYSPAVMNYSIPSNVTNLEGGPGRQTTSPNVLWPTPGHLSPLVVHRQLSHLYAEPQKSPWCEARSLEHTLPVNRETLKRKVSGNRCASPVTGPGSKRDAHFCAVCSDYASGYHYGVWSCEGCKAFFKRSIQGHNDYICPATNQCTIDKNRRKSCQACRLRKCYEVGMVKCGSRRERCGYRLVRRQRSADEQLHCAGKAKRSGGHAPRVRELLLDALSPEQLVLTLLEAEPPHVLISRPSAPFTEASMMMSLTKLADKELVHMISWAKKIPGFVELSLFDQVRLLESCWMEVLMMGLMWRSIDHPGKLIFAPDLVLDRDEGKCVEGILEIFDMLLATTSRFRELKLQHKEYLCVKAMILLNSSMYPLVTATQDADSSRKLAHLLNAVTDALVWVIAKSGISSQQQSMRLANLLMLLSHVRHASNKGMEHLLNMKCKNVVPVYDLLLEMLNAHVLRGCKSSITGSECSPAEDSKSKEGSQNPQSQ
What is called inhibition is the percentage by which the read-out fell short of the control. Regarding `Cn1c(SCC(=O)Nc2sccc2C#N)nnc1-c1ccccc1`, the inhibition was 12%.

For the compound `Cc1cnc(C(=O)OCC(=O)c2csc(N3CCCCC3)n2)cn1`, the inhibition was 47%.

For `CCOC(=O)c1sc(NC(=O)c2ccc3ncsc3c2)nc1C`, the inhibition was 21%.

Regarding `Cc1ccccc1Nc1nnc(SCC(=O)NC(=O)NCc2ccco2)s1`, the inhibition is 0% (active).

On to `Cc1ccc(OCc2ccoc2C(=O)O)cc1C`, for which the inhibition is 0%.

Take `CC(C)(C)NC(=O)c1ccc2c(c1)C1C3CCC(C3)C1C(c1ccccc1)N2` (configuration not stated): the inhibition was 3%.

Turning to `CC(C)(C)OC(=O)N1CCN(c2ccc(NC(=O)Cn3nnc(-c4ccccc4)n3)cc2)CC1`, the inhibition was 64%.

Consider `COc1ccc2c(c1)[nH]c1c(=O)n(N)cnc12`, for which the inhibition was 4%.

In the case of `c1ccc(-c2nnc3sc(Cc4cccs4)nn23)cc1`, the inhibition is 18%.

Take `CC1=C(SCCC#N)S/C(=C2\SC(C)=C(SCCC#N)S2)S1`: the inhibition was 49%.

As for `Fc1ccc2c(c1)[C@H]1OCC[C@H]1[C@@H](c1ccco1)N2`, the inhibition is 37%.

In the case of `COc1cc(OC)cc(C(=O)NC2CCN(C(=O)N3c4ccccc4Sc4ccccc43)CC2)c1`, the inhibition was 21%.

For `O=C1C2C3C=CC(C3)C2C(=O)N1c1cccc2cccnc12` (configuration not stated), the inhibition is 55%.

Consider `Cc1cc(C)c2c(c1)NC(c1cc3c(cc1Br)OCO3)C1CC=CC21` (configuration not stated), for which the inhibition is 42%.

`Cc1c(Cl)cccc1NS(=O)(=O)c1ccc2c(c1)C1C=CCC1C(c1ccc(C(=O)O)cc1)N2` (configuration not stated): the inhibition was 2%.

Consider `Cc1nn2cc(-c3ccc(N)cc3)nc2s1`, for which the inhibition was 23%.

Regarding `O=C(Nc1nc(-c2nc3ccccc3s2)cs1)C1COc2ccccc2O1` (configuration not stated), the inhibition is 19%.
